Assay results reported in PubChem BioAssay (NCATS).
Results filed as inconclusive are left out. A call without a number means that no potency is given here. Active and inactive are the calls of the source. Unless noted, calls come from the whole dose curve.

Target: Alpha-galactosidase (Coffea arabica) (UniProt Q42656)
Assay: Counterscreen for Glucocerebrosidase Inhibitors: qHTS Assay for Coffee Bean alpha-Galactosidase at pH 4.5 (AID 957; active = well fitted curve in the direction sought with a large enough effect; an effect the other way counts as inactive or inconclusive)
Details: purified coffee bean alpha-galactosidase, fluorogenic substrate; series mostly up to 76.9 µM
Procedure, shortened: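 Fluorogenic qHTS at pH 4.5 (citrate buffer with Tween-20): 2 nM enzyme, 80 uM 4-MU-alpha-galactoside substrate, compound titrated 0.7 nM to 77 uM, 20 min room temperature. Glycine/NaOH stop; 4-MU read Ex 365/Em 440; Hill-equation AC50 against no-enzyme and enzyme controls.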

Alpha-galactosidase (Coffea arabica), sequence (Q42656 whole entry, looked up): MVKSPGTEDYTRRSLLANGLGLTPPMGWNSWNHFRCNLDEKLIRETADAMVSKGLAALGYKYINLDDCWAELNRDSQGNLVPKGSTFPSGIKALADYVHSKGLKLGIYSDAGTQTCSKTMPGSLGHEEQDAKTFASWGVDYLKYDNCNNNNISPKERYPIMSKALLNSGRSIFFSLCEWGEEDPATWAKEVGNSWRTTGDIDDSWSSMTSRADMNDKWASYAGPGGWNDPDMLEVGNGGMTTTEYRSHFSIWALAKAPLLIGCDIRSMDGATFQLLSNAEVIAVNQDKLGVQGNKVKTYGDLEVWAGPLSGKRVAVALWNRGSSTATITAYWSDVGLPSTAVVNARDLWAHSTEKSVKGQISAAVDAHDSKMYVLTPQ

| Compound | outcome |
| --- | --- |
| CC(N)=NCc1cccc(CN)c1 | inactive |
| NCCNC(=O)c1ccc(Cl)cc1 | inactive |
| C1CCC(N=C(NC23CC4CC(CC(C4)C2)C3)N2CCOCC2)CC1 | inactive |
| CCCn1c(=O)c2[nH]c(-c3ccc(OCC(=O)Nc4ccc(C#N)cc4)cc3)nc2n(CCC)c1=O | inactive |
| O=S(=O)(O)C1CCNCC1 | inactive |
| CCCCN1CCC(COC(=O)c2cc(Cl)c(N)c3c2OCCO3)CC1 | inactive |
| CCCNC[C@H](O)COc1ccccc1C(=O)CCc1ccccc1 | inactive |
| O=C(O)c1cc(=O)c2ccc(Cl)cc2[nH]1 | inactive |
| O=C(Cc1ccc(Cl)c(Cl)c1)OCCN1CCCC1 | inactive |
| NCCC(=O)NCCc1cnc[nH]1 | inactive |
| COc1ccccc1CNCCCCCCNCCCCCCCCNCCCCCCNCc1ccccc1OC | inactive |
| CC(=O)NCCc1ccc(O)c(O)c1 | inactive |
| N=C(N)SCCc1cccc(CCSC(=N)N)c1 | inactive |
| C[N+](C)(C)CCC(=O)c1cccc2ccccc12 | inactive |

Target: Alpha-galactosidase (Coffea arabica) (UniProt Q42656)
Assay: Counterscreen for Glucocerebrosidase Inhibitors: qHTS Assay for Coffee Bean alpha-Galactosidase at pH 5.9 (AID 998; active = well fitted curve in the direction sought with a large enough effect; an effect the other way counts as inactive or inconclusive)
Details: coffee bean alpha-galactosidase enzyme assay; series mostly up to 76.9 µM
Procedure, shortened: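 Enzyme 2 nM + cpd (0.7 nM–77 uM titration) + 4-MU-alpha-Gal 80 uM, pH 5.9 citrate/Tween-20, RT 20 min, NaOH/glycine stop pH 10, fluor 365/440. Normalized to no-enzyme and full-activity controls; Hill-fit AC50.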

| Compound | outcome |
| --- | --- |
| CC(N)=NCc1cccc(CN)c1 | inactive |
| NCCNC(=O)c1ccc(Cl)cc1 | inactive |
| C1CCC(N=C(NC23CC4CC(CC(C4)C2)C3)N2CCOCC2)CC1 | inactive |
| CCCn1c(=O)c2[nH]c(-c3ccc(OCC(=O)Nc4ccc(C#N)cc4)cc3)nc2n(CCC)c1=O | inactive |
| O=S(=O)(O)C1CCNCC1 | inactive |
| CCCCN1CCC(COC(=O)c2cc(Cl)c(N)c3c2OCCO3)CC1 | inactive |
| CCCNC[C@H](O)COc1ccccc1C(=O)CCc1ccccc1 | inactive |
| O=C(O)c1cc(=O)c2ccc(Cl)cc2[nH]1 | inactive |
| O=C(Cc1ccc(Cl)c(Cl)c1)OCCN1CCCC1 | inactive |
| CC(=O)NCCc1ccc(O)c(O)c1 | inactive |
| C[N+](C)(C)CCC(=O)c1cccc2ccccc12 | inactive |

Tested on: not listed separately
Assay: Validation screen for inhibitors of Lassa infection (AID 463096); note: potency is the fitted concentration of half-maximal effect
Details: Lassa virus infection, cell-based; series mostly up to 46.1 µM

| Compound | Potency |
| --- | --- |
| CC(N)=NCc1cccc(CN)c1 | inactive |
| CCCC1O[C@@H]2C[C@H]3[C@@H]4CCC5=CC(=O)C=C[C@]5(C)C4[C@@H](O)C[C@]3(C)[C@]2(C(=O)CO)O1 (stereo not given in full) | inactive |
| Nc1nc(Nc2ccccc2)nc2c1ncn2[C@@H]1O[C@H](CO)[C@H](O)[C@H]1O | inactive |
| NC(CCC(=O)NCS(=O)(=O)O)C(=O)O (stereo not given) | inactive |
| NCCNC(=O)c1ccc(Cl)cc1 | inactive |
| COc1cc(=O)n(C)c2c(OCC(O)C(C)(C)O)cccc12 (stereo not given) | inactive |
| CNC(=O)[C@H]1O[C@@H](n2cnc3c(NCc4ccc(N)cc4)ncnc32)[C@H](O)[C@H]1O | inactive |
| CNC(=O)[C@H]1O[C@@H](n2cnc3c(NCc4cccc(I)c4)ncnc32)[C@H](O)[C@H]1O | inactive |
| CC[C@H](C)C(=O)O[C@H]1CCC=C2C=C[C@H](C)[C@H](CC[C@@H]3C[C@H](O)CC(=O)O3)C21 (stereo not given in full) | inactive |
| CNC(=O)[C@H]1O[C@@H](n2cnc3c(N)ncnc32)[C@H](O)[C@H]1O | inactive |
| Nc1nc(Cl)nc2c1ncn2[C@@H]1O[C@H](CO)[C@H](O)[C@H]1O | inactive |
| C1CCC(N=C(NC23CC4CC(CC(C4)C2)C3)N2CCOCC2)CC1 | inactive |
| CCCn1c(=O)c2[nH]c(-c3ccc(OCC(=O)Nc4ccc(C#N)cc4)cc3)nc2n(CCC)c1=O | inactive |
| CC(=O)SC1CC2=CC(=O)CC[C@]2(C)C2CC[C@@]3(C)[C@@H](CC[C@@]34CCC(=O)O4)C12 (stereo not given in full) | inactive |
| CC(O)[C@@H](O)[C@H]1CNc2nc(N)[nH]c(=O)c2N1 (stereo not given in full) | inactive |
| CN(C)CCCO[C@H]1C([C@H](O)CO)O[C@@H]2OC(C)(C)O[C@@H]21 (stereo not given in full) | inactive |
| O=S(=O)(O)C1CCNCC1 | inactive |
| C[C@@H](Oc1ccc(Oc2cnc3ccc(Cl)cc3n2)cc1)C(=O)O | inactive |
| Nc1ncnc2c1ncn2[C@@H]1O[C@H](C(=O)NC2CC2)[C@H](O)[C@H]1O | inactive |
| CN1CCc2cc(Cl)c(O)cc2C(c2ccccc2)C1 (stereo not given) | inactive |

| Compound | Potency |
| --- | --- |
| Cc1cn([C@H]2C[C@@H](N=[N+]=[N-])[C@@H](CO)O2)c(=O)[nH]c1=O | inactive |
| CC(=O)O[C@]1(C(C)=O)CC[C@H]2C3C=C(Cl)C4=CC(=O)[C@@H]5C[C@H]5[C@]4(C)C3CC[C@@]21C (stereo not given in full) | inactive |
| C[C@H]1CC2[C@@H]3CCC4=CC(=O)C=C[C@]4(C)[C@@]3(Cl)[C@@H](O)C[C@]2(C)[C@@]1(O)C(=O)CO (stereo not given in full) | inactive |
| N#CC(Cc1ccc(O)c(O)c1)C(=O)N1CCc2ccccc21 (stereo not given) | inactive |
| CCCCN1CCC(COC(=O)c2cc(Cl)c(N)c3c2OCCO3)CC1 | inactive |
| COc1ccc(CCNC[C@@H](O)c2ccc(O)cc2)cc1OC | inactive |
| CC(C)(C)NCC(O)COc1nsnc1N1CCOCC1 (stereo not given) | inactive |
| CCCNC[C@H](O)COc1ccccc1C(=O)CCc1ccccc1 | inactive |
| O=c1[nH]c(=O)n([C@H]2C[C@H](O)[C@@H](CO)O2)cc1/C=C/Br | inactive |
| COc1ccc2c(c1OC)C(=O)OC2C1c2c(cc3c(c2OC)OCO3)CCN1C (stereo not given) | inactive |
| O=C(O)c1cc(=O)c2ccc(Cl)cc2[nH]1 | inactive |
| OC[C@H]1O[C@@H](n2cnc3c(N[C@H]4CC5CCC4C5)ncnc32)[C@H](O)[C@@H]1O (stereo not given in full) | inactive |
| O=C(Cc1ccc(Cl)c(Cl)c1)OCCN1CCCC1 | inactive |
| NCCC(=O)NCCc1cnc[nH]1 | inactive |
| COc1ccccc1CNCCCCCCNCCCCCCCCNCCCCCCNCc1ccccc1OC | inactive |
| CN=C(N)NCCCC(N)C(=O)O (stereo not given) | inactive |
| CC(=O)NCCc1ccc(O)c(O)c1 | inactive |
| N=C(N)SCCc1cccc(CCSC(=N)N)c1 | inactive |
| C[N+](C)(C)CCC(=O)c1cccc2ccccc12 | 10 µM (active) |
| Nc1ncnc2c1nc(Sc1ccc(Cl)cc1)n2[C@H]1O[C@@H]2COP(=O)(O)O[C@H]2[C@@H]1O | inactive |
